# Measured values published in PubChem BioAssay.
# Inconclusive results are not listed. The source made the active and inactive calls.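 Rule for the calls, unless noted: active = binding below the plate cutoff, the plate median minus 3 SD, with a reading above zero; inconclusive = below the plate cutoff but reading exactly zero; inactive = the rest.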
# Legend:
# [1] = yeast TOR pathway RPL19A-GFP modulators, primary screen, cell-based, S. cerevisiae, multiplex flow cytometry (AID 1862; in the data active = percent of DMSO control GFP below about 86%;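 note: lower values mimic rapamycin by blocking the RPL19A rise seen in DMSO cells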); conditions: S. cerevisiae RPL19A-GFP strain, flow cytometry fluorescence, 3 h; at 10 µM; stronger effect = lower value
# [2] = modulators of MEP2-GFP levels in yeast, primary screen, S. cerevisiae, multiplex flow cytometry (AID 1867;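 active = GFP response, as percent of the DMSO control, above the screen-wide mean plus 3 SD, about 139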;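 note: median GFP channel fluorescence of barcode-gated MEP2-GFP cells measured by flow cytometry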); conditions: S. cerevisiae MEP2-GFP strain, 3 h, at 10 µM, stronger effect = higher value, 100% means same as DMSO wells
# [3] = modulators of CIT2-GFP expression in yeast, primary screen, S. cerevisiae, GFP fusion, multiplex flow cytometry (AID 1870;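 active = percent response above a set limit, the screen-wide mean plus 3 SD, cut at about 130% in these data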;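 note: barcoded CIT2-GFP strain pooled with four other GFP strains with rapamycin as positive control; median GFP fluorescence per well over plate mean of DMSO wells so 100% = DMSO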); conditions: 3 h, at 10 µM, stronger effect = higher value
# [4] = modulators of LAP4-GFP expression in yeast, primary screen, S. cerevisiae, multiplex flow cytometry (AID 1873;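 active = GFP signal, as percent of the solvent control, above the screen mean plus 3 SD, about 149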); conditions: 3 h, at 10 µM, stronger effect = higher value
# [5] = modulators of AGP1-GFP expression in yeast TOR pathway, primary screen, cell-based, multiplex flow cytometry, S. cerevisiae (AID 1887;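 active = GFP signal above the screen-wide mean plus 3 SD, that is over about 124.5% of the solvent control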;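 note: AGP1-GFP fusion strain of S. cerevisiae within a five-strain barcoded multiplex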); conditions: 3 h, at 10 µM, stronger effect = higher value
# [6] = inhibitors of CD8+ T cell-vesicle binding, pilot screen, LFA-1/ICAM-1 modulator project, MLPCN validation set, flow cytometry (AID 2523;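 active = response below a set limit, under 55% cells CD8-positive and vesicle-bound, and CD8 cells' 90th-percentile brightness under 279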;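 for vesicle binding response: mean PE anti-B7-1 fluorescence of CD8+ cells relative to row control; 100% = QL9-loaded vesicles with DMSO vehicle in the same plate row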); conditions: 2C mouse CD8+ T cells, at 7 µM, stronger effect = lower value; double positive events: measured here: CD8+/vesicle+ event percentage
# [7] = biological target: Integrin beta-1 (Homo sapiens) + Integrin alpha-4 (Homo sapiens) (UniProt P13612+P05556); test: inhibition of HUTS-21 binding to VLA-4, pilot screen, VLA-4 allosteric modulator project, U937 cells, HUTS-21 mAb, flow cytometry, validation set (AID 2674;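 active = inhibition above 50%, about 3 SD of the validation set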;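 note: antibody binding induced by the VLA-4 ligand LDV present at three times its Kd; 0% = LDV ligand with antibody and no compound and 100% = antibody without LDV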); conditions: HUTS-21 LIBS mAb binding, at 6.7 µM, stronger effect = higher value, binding induced by LDV ligand
# [8] = superoxide lowering in aged yeast cells, pilot screen, validation compound set (AID 2706;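 active = superoxide response below 65% of plate, a cut near 3 SD across the whole screen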;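 note: yeast exposed to compound for one week at 30 degrees C before staining; 100% = mean of all compound wells on the same plate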); conditions: S. cerevisiae aging, superoxide DHE fluorescence; at 10 µM; stronger effect = lower value
# [9] = biological target: Beta-adrenergic receptor kinase 1 (Homo sapiens) (UniProt P25098); test: GRK2 binders displacing RNA aptamer, biochemical, validation, human GRK2, bead flow cytometry (AID 488806;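 active = aptamer binding inhibition above 30%, about 3 SD of noise from non-fluorescent compounds; inactive = inhibition at or below 30%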); conditions: bead-bound GRK2, FAM-aptamer displacement, at 10 µM, stronger effect = higher value
# [10] = biological target: Beta-2 adrenergic receptor (Homo sapiens) (UniProt P07550); test: beta2AR agonists driving receptor internalization, pilot screen, cell-based, FAP fluorogen, flow cytometry, validation set (AID 504459;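 active = percent response above 42, roughly 3 SD of non-fluorescent test compounds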;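 note: agonist-driven loss of surface beta2AR via internalization measured by FAP dye flow cytometry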); conditions: Am2.2-beta2AR cells, FAP surface receptor flow cytometry; at 10 µM; stronger effect = higher value
# [11] = biological target: AP-2 complex subunit beta (Homo sapiens) (UniProt P63010); test: inhibitors of arrestin peptide binding to AP2, pilot screen, biochemical, validation set, GST-AP2 beads, flow cytometry (AID 504541;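 active = inhibition above 54%, about 3 SD of non-fluorescent compounds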;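 note: AP2 carries R879A mutation and is captured from E. coli lysate; bead-bound FITC arrestin peptide fluorescence measuring arrestin peptide binding to AP2; 0% = DMSO wells and 100% = excess unlabeled arrestin peptide control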); conditions: FITC arrestin peptide, at 10 µM, stronger effect = higher value, AP2 beta2 appendage fragment, R879A mutant
# [12] = yeast V-ATPase proton transport modulators, S. cerevisiae, pHLuorin, HTS validation (AID 504600; in the data active = response above about 15%;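 note: plate controls were DMSO for no effect and reference compound for full effect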); conditions: S. cerevisiae pHLuorin cytosolic pH, at 10 µM, stronger effect = higher value
# [13] = tested on: anti-desmoglein-3 scFv antibody binding to human DSG3; test: inhibitors of anti-DSG3 scFv binding to DSG3, pilot screen, biochemical, validation compound set, bead-based, flow cytometry (AID 588368); conditions: Protein G beads, DSG3-Fc, scFv-GFP binding, at 10 µM, stronger effect = lower value;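 note: signal is the median channel fluorescence of bead-bound GFP antibody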
# [14] = inhibitors of fungal efflux pumps CDR1, CDR2, MDR1, pilot screen, validation compound set, multiplex, phenotypic (AID 588506;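 active = efflux inhibition above 0.42, the validation set average plus 4 SD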;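 note: Nile Red retained in cells so higher fluorescence means more efflux inhibition; 0 = negative control wells and 1 = enniatin B 25 µM full block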); conditions: S. cerevisiae pump-expressing triplex, Nile Red efflux flow cytometry; at 10 µM; stronger effect = higher value; the pumps come from Candida albicans
# [15] = biological target: ATP-binding cassette sub-family B member 6 (Homo sapiens) (UniProt Q9NP58); test: ABCB6 transporter inhibitors, pilot screen, K562-ABCB6 cells, flow cytometry, validation set (AID 588550;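 active = inhibition above the screen-wide mean plus 3 SD, about 51%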;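 note: 0% = DMSO wells and 100% = benzethonium chloride 70 µM positive control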); conditions: K562-ABCB6 porphyrin accumulation, 1 h, at 10 µM, stronger effect = higher value
# [16] = promoters of myeloid differentiation in arrested cells, primary screen, cell-based, GFP/MAC1 double positive, flow cytometry, validation set (AID 588685;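 active = differentiation response of at least 50%, scaled between solvent and reference control, from cells with both markers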;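 note: compound exposure lasts four days before antibody staining and flow analysis; 0% = DMSO wells and 100% = 5 µM fulvestrant positive control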); conditions: ER-HoxA9 marrow cells, stronger effect = higher value, normalized: vehicle 0, fulvestrant 100
# Sequence of AP-2 complex subunit beta (Homo sapiens) (P63010 whole entry, looked up, the tested form may be a part, one chain of several): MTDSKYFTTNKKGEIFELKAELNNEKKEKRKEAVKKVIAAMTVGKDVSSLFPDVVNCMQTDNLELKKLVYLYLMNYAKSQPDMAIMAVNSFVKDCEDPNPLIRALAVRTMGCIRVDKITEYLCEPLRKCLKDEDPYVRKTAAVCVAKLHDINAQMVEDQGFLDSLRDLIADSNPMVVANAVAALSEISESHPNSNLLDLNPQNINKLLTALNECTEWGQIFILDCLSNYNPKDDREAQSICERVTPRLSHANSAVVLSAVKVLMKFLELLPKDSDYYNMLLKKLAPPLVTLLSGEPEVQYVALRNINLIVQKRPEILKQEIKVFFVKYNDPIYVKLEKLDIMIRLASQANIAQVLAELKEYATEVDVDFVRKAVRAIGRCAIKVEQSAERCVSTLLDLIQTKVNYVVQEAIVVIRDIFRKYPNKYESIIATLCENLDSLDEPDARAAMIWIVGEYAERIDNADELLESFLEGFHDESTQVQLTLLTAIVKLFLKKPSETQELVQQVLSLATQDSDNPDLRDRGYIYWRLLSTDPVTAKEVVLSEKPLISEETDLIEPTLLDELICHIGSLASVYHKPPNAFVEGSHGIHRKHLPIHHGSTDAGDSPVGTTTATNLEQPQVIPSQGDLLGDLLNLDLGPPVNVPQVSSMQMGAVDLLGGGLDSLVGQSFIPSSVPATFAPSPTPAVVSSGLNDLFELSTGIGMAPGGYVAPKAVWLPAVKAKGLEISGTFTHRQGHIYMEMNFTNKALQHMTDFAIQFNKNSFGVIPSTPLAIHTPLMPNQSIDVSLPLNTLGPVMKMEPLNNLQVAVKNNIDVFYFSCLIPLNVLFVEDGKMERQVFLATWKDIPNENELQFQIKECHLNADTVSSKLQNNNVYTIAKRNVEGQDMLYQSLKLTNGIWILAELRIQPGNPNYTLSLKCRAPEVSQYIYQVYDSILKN
# Sequence of Integrin beta-1 (Homo sapiens) + Integrin alpha-4 (Homo sapiens) (P05556 whole entry, looked up): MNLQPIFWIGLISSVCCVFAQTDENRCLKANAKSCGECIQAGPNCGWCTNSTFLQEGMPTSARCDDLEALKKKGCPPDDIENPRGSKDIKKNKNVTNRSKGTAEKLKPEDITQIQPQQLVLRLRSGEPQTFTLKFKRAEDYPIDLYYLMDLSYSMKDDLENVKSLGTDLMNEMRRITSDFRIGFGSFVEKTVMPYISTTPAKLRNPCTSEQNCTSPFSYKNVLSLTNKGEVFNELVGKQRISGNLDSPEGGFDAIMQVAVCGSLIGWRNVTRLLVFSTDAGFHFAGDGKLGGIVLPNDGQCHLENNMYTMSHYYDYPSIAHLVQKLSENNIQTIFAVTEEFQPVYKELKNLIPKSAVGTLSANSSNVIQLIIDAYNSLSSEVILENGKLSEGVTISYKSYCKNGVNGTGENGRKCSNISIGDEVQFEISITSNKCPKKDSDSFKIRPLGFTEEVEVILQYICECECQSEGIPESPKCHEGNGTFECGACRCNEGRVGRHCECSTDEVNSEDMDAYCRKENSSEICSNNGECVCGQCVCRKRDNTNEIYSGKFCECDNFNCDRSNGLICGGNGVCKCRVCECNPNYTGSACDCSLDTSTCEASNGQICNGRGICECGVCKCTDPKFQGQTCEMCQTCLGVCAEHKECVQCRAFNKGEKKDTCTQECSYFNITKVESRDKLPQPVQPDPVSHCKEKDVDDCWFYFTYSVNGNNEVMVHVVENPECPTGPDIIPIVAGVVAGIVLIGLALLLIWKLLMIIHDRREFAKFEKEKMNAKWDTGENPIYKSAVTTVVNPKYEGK
# Sequence of Integrin beta-1 (Homo sapiens) + Integrin alpha-4 (Homo sapiens) (P13612 whole entry, looked up): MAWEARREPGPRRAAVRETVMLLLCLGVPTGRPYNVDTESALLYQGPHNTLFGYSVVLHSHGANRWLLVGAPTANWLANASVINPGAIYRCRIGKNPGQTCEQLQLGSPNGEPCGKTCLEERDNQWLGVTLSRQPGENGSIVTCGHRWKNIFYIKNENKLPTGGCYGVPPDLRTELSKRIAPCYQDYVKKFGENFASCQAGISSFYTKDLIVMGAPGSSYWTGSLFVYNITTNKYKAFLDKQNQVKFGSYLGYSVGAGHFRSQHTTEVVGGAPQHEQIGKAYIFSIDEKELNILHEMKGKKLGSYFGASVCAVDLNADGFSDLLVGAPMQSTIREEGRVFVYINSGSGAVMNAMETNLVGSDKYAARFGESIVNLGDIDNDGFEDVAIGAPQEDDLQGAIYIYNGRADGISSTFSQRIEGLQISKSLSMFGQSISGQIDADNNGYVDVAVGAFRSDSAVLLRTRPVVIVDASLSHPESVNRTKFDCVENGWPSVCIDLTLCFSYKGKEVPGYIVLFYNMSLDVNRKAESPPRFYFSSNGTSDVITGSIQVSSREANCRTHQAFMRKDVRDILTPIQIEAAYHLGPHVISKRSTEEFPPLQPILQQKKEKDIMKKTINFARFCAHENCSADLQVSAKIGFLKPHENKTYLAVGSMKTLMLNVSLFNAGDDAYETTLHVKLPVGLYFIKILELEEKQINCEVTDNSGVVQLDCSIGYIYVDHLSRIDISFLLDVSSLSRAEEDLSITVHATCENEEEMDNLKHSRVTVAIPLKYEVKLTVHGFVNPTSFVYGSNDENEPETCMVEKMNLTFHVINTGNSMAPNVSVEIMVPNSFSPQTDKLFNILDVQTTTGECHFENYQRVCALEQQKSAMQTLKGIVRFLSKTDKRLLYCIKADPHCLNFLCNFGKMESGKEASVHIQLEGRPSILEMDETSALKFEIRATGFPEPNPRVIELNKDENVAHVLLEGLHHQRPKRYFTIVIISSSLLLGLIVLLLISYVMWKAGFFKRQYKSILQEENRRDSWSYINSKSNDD
# Sequence of Beta-adrenergic receptor kinase 1 (Homo sapiens) (P25098 whole entry, looked up): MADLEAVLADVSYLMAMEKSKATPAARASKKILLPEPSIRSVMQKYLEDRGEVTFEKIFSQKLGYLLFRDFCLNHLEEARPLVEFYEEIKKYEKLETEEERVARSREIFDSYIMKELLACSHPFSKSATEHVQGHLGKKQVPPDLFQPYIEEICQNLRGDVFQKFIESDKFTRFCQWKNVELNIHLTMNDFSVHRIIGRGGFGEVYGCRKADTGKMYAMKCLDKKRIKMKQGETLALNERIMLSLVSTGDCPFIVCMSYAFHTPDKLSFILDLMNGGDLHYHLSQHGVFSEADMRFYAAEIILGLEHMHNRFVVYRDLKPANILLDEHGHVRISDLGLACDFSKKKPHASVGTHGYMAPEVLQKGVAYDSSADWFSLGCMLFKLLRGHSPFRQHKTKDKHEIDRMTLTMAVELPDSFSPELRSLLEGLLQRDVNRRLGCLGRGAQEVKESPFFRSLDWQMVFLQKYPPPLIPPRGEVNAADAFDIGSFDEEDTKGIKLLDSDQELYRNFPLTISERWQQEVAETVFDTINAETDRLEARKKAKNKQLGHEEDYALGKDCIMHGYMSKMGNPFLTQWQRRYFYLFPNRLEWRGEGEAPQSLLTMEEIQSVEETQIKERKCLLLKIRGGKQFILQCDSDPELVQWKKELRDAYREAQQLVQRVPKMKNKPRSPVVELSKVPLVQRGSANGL
# Sequence of ATP-binding cassette sub-family B member 6 (Homo sapiens) (Q9NP58 whole entry, looked up): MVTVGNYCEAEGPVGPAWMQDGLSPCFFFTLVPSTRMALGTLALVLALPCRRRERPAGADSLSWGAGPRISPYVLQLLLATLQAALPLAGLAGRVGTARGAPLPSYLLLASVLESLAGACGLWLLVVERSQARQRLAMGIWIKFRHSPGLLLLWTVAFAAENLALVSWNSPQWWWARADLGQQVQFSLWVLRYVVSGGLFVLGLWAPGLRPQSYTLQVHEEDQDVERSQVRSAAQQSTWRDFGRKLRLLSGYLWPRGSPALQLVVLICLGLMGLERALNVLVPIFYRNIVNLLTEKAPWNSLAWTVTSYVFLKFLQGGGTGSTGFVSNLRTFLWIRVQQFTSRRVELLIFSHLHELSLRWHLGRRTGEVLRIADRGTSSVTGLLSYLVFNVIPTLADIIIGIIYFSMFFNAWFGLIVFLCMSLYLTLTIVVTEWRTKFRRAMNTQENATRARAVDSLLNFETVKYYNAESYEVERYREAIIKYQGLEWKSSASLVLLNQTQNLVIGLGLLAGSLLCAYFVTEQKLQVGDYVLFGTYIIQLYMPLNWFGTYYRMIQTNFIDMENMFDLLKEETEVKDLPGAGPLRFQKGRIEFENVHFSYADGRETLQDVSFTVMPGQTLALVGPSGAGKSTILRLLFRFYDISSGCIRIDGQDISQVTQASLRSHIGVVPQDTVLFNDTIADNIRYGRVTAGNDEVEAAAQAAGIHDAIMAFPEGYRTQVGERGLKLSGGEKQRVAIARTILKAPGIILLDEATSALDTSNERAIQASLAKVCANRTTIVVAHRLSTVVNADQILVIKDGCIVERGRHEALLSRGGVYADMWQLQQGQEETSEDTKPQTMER
# Sequence of Beta-2 adrenergic receptor (Homo sapiens) (P07550 whole entry, looked up): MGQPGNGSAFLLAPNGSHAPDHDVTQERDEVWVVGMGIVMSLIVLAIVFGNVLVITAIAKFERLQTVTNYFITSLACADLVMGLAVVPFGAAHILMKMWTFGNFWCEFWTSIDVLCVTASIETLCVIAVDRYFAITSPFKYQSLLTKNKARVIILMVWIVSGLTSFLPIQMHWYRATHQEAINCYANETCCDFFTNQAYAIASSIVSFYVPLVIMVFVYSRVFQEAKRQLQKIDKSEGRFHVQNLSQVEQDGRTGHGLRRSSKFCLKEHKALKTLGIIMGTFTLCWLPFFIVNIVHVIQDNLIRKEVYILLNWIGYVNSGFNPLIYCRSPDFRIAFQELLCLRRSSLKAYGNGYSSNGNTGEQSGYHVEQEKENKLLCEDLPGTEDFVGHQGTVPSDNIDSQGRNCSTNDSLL
Compound,percent of DMSO control GFP [1],GFP response vs DMSO [2],percent response of DMSO control [3],GFP response vs DMSO [4],"GFP response, % of DMSO [5]",double positive events [6],vesicle binding response [6],inhibition [7],superoxide response (% of plate) [8],aptamer binding inhibition [9],response [10],inhibition [11],response [12],binding (% of control) [13],efflux inhibition (fraction of control) [14],inhibition [15],differentiation response [16]
NC[C@H]1O[C@H](O[C@H]2[C@H](O)[C@@H](O[C@H]3O[C@H](CO)[C@@H](O)[C@H](N)[C@H]3O)[C@H](N)C[C@@H]2N)[C@H](N)C[C@@H]1O,101% (inactive),102% (inactive),95.1% (inactive),109% (inactive),110% (inactive),63.2%,273% (inactive),12.5% (inactive),110% (inactive),3% (inactive),-5.14% (inactive),-4.09% (inactive),-21.1% (inactive),109% (inactive),0.04 (inactive),2% (inactive),-7.94% (inactive)
O=C(O)CCC(=O)c1ccc(-c2ccccc2)cc1,102% (inactive),102% (inactive),102% (inactive),125% (inactive),108% (inactive),65.4%,245% (inactive),-9.13% (inactive),99.8% (inactive),-1% (inactive),11.2% (inactive),10.7% (inactive),-4.64% (inactive),103% (inactive),0.36 (inactive),0% (inactive),-11.9% (inactive)
CC1CCN(CCOCCOc2ccccc2Br)CC1,102% (inactive),103% (inactive),93.1% (inactive),86.8% (inactive),97.2% (inactive),54.8%,167% (inactive),8.88% (inactive),95.8% (inactive),0% (inactive),-4.72% (inactive),-6.16% (inactive),-0.14% (inactive),95.6% (inactive),-0.17 (inactive),-4% (inactive),15.9% (inactive)
CCCCOC(=O)c1ccc(N)cc1,101% (inactive),104% (inactive),110% (inactive),93.7% (inactive),105% (inactive),59.9%,183% (inactive),-15.8% (inactive),91.1% (inactive),-3% (inactive),-7.71% (inactive),53.1% (inactive),-4.52% (inactive),99.4% (inactive),-0.03 (inactive),-2% (inactive),-7.5% (inactive)
CC(C)CC(=O)NC(NC(=O)CC(C)C)c1cccc([N+](=O)[O-])c1,101% (inactive),102% (inactive),111% (inactive),100% (inactive),100% (inactive),60.1%,118% (inactive),1.59% (inactive),118% (inactive),19% (inactive),3.17% (inactive),7.92% (inactive),3.51% (inactive),99% (inactive),0.09 (inactive),11% (inactive),-8.96% (inactive)
COc1ccc(/C=C\c2cc(OC)c(OC)cc2CC[N+](C)(C)C)cc1OC,96.3% (inactive),102% (inactive),101% (inactive),122% (inactive),103% (inactive),57.8%,216% (inactive),-4.52% (inactive),108% (inactive),-3% (inactive),-7.25% (inactive),-9.15% (inactive),0.95% (inactive),103% (inactive),0.26 (inactive),2% (inactive),-0.8% (inactive)
CC(C)(Oc1ccc(CCNC(=O)c2ccc(Cl)cc2)cc1)C(=O)O,106% (inactive),107% (inactive),96.6% (inactive),101% (inactive),103% (inactive),65.7%,137% (inactive),-8.75% (inactive),110% (inactive),3% (inactive),-3.83% (inactive),23.2% (inactive),-4.97% (inactive),93.5% (inactive),0.08 (inactive),19% (inactive),8.06% (inactive)
COc1ccc(CNC(=O)N[C@H](C(=O)O)C(C)C)cc1OC,92.6% (inactive),119% (inactive),111% (inactive),81.4% (inactive),89.8% (inactive),53.2%,186% (inactive),-9.06% (inactive),112% (inactive),-5% (inactive),-4.83% (inactive),-15.3% (inactive),1.94% (inactive),98.1% (inactive),0.3 (inactive),3% (inactive),7.37% (inactive)
COC(=O)C1[C@H]2C(=O)N(Cc3cccs3)C[C@]23C=C[C@H]1O3 (stereo not given in full),105% (inactive),90.9% (inactive),105% (inactive),80.2% (inactive),99.5% (inactive),58.4%,194% (inactive),28.6% (inactive),98.1% (inactive),2% (inactive),-4.45% (inactive),-9.57% (inactive),2.19% (inactive),95% (inactive),0.3 (inactive),6% (inactive),14.9% (inactive)
CCCCCC(O)c1cccc(OCc2ccc3ccccc3n2)c1 (stereo not given),101% (inactive),97.6% (inactive),99% (inactive),130% (inactive),109% (inactive),65.2%,227% (inactive),22.7% (inactive),110% (inactive),2% (inactive),-42.6% (inactive),6.94% (inactive),1.82% (inactive),92.4% (inactive),0.04 (inactive),5% (inactive),-8.93% (inactive)
